# From PubChem BioAssay AID720504 (National Center for Advancing Translational Sciences (NCATS), 2013)
# The campaign covered roughly 360,000 compounds. About 10,000 (2.8%) were called active. Another 4% or so got no clear call; they are omitted. Calls come from the whole dose curve; as a rule, active = well fitted inhibition curve with a large enough effect; inconclusive = small, poorly fitted or top-dose-only effect; inactive = flat fitted curve, though single readings scatter. Only a selection was taken, and actives are over-represented in it overall.
# Biological target: Serine/threonine-protein kinase PLK1 (Homo sapiens) (UniProt P53350)
# Assay: qHTS for Inhibitors of PLK1-PDB (polo-like kinase 1 - polo-box domain): Primary Screen; note: nearly all actives have a fitted effect of over 65% in size; for max response, negative = inhibition: series mostly up to about 57 µM
# Details: Plk1 PBD binding of FITC phosphopeptide, fluorescence polarization
# % is set by controls: 0 for no effect and ±100 for the full control effect; potency is the fitted concentration of half-maximal effect.
# Chain of Serine/threonine-protein kinase PLK1 (Homo sapiens) (P53350 whole entry, looked up, the tested form may be a part): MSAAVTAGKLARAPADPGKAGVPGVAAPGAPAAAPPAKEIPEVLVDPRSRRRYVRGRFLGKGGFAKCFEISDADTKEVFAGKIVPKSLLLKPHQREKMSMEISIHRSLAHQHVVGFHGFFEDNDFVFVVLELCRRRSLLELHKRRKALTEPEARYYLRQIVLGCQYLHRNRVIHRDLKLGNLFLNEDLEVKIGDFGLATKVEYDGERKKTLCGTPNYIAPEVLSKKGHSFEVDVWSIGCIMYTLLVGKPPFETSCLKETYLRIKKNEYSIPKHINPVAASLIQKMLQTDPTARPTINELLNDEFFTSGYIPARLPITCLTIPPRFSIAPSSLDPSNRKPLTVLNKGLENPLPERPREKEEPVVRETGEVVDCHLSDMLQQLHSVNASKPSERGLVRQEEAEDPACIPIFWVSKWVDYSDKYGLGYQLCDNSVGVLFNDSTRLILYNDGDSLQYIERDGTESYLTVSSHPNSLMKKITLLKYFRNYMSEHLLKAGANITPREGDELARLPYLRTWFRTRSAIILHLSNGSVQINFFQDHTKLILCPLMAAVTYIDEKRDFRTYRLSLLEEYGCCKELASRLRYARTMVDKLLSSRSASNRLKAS
SMILES,"max response, negative = inhibition",Potency
COc1ccc(C=C2CCC3C(CCCC34OCCO4)C2=O)cc1 (centres undefined),-14.1% (inactive),–
COc1ccc(C(c2nnnn2C2CCCC2)N2CCN(C/C=C/c3ccccc3)CC2)cc1 (centres undefined),-9.92% (inactive),–
CC(C)(C)C(=O)c1c(N)[nH]c(C(=O)c2ccccc2)c1-c1ccc(F)cc1,2.51% (inactive),–
CC1=C(C(=O)N(C(C)C)C(C)C)CC(CC(=O)NCC2CCCCC2)C(=O)N1Cc1ccccc1 (centres undefined),-4.13% (inactive),–
COc1ccc(OCC(=O)NNC(=O)C2CCC2)cc1,3.29% (inactive),–
CCS(=O)(=O)C1=NSC2=NC(=O)/C(=C\c3ccc(OS(=O)(=O)c4ccccc4)cc3)C(=N)N21,–,29.9 µM (active)
N#Cc1c(-c2ccc(F)cc2)nc(-c2ccccc2)[nH]c1=O,-13.6% (inactive),–
O=c1cnnc(Nc2ccccc2)[nH]1,-9.72% (inactive),–
COc1ccc(-c2ccc(CN3C(C(C)C)C(=O)N(Cc4cn(CC5CCCCC5)nn4)CCS3(=O)=O)cc2)cn1 (centres undefined),-14.8% (inactive),–
CCN(CC)CCCC(C)n1c2nc(=O)[nH]c(=O)c-2nc2cc(Cl)ccc21 (centres undefined),–,0.752 µM (active)
O=C(CN1CCN(Cc2ccccc2)CC1)NC(c1ccccc1)c1ccccc1,-13.1% (inactive),–
CC(C)N(C(=O)CN1CCN(S(=O)(=O)c2ccc(Br)s2)CC1)C(C)C,1% (inactive),–
CC1(C)OC(=O)C2=C(C[C@@H](C3CCCC3)O[C@@H]2c2ccc(Cl)cc2)O1,2.05% (inactive),–
CCOC(=O)c1ccccc1CN1C(=O)c2ccccc2S1(=O)=O,-6.41% (inactive),–
Cc1ccc(S(=O)(=O)N[C@H](CO)C(C)C)cc1,-4.56% (inactive),–
Cc1ccc(C(=O)Nc2c(C#N)c(C)c(C)n2Cc2ccccc2)cc1,-3.45% (inactive),–
Cc1[nH]c2ccccc2c1C(=O)c1cc([C@H](NC(=O)OC(C)(C)C)C(C)C)sc1N,-13.9% (inactive),–
c1ccc(Cc2ccc(OCCn3ccnc3)cc2)cc1,4.09% (inactive),–
CCN(CC)C(=O)C1=C(C)N(Cc2ccccc2)C(=O)C(CC(=O)NC(c2ccccc2)c2ccccc2)C1 (centres undefined),-7.71% (inactive),–
CC(=O)Nc1cccc(-c2cc(NC(C)=O)c3ncc(-c4ccccc4)n3c2)c1,-16.7% (inactive),–
c1ccc2c(c1)nnn2-c1ccncc1,-7.91% (inactive),–
CCCCN1C(=O)C(CC(=O)NCc2cccs2)CC(C(=O)N2CCCCCC2)=C1C (centres undefined),-3.48% (inactive),–
COc1cc(/C=N/O)cc(Br)c1OS(=O)(=O)c1ccc(C)cc1,4.61% (inactive),–
COC(=O)c1c(C)c(C)nc(N)c1C#N,-3.28% (inactive),–
CCn1c(SCC(=O)N/N=C/C=C/c2ccccc2[N+](=O)[O-])nnc1-c1ccccc1,–,23.8 µM (active)
CCc1nc2c(OCCOc3ccccc3)cccn2c1N(C)C(=O)c1cccs1,-1.33% (inactive),–
CCOC(=O)C1CCN(CC(=O)Nc2ccc(OC)c(S(=O)(=O)N3CCCCC3)c2)CC1,3.48% (inactive),–

SMILES,"max response, negative = inhibition",Potency
CCN1/C(=C/C(=S)Nc2ccccc2)Sc2ccccc21,–,21.2 µM (active)
CC(C)NC(=O)Nc1ccc2c(c1)C(=O)N([C@H](C)CO)C[C@H](C)[C@@H](CN(C)Cc1ccc(C(F)(F)F)cc1)OCCCC[C@@H](C)O2,-16.7% (inactive),–
COc1ccc(NC(=O)N(C)C[C@@H]2OCc3cn(nn3)CCCC(=O)N([C@H](C)CO)C[C@H]2C)c(OC)c1,-13% (inactive),–
OCC[C@H]1C[C@@H](O)[C@H](O)[C@@]2(OCCc3ccccc32)O1,–,21.2 µM (active)
CN(C)/C=C/C(=O)c1ccccc1F,-6.3% (inactive),–
COc1ccccc1NC(=O)C1=C(C)NC(=O)NC1c1ccc(C)s1 (centres undefined),-4.66% (inactive),–
NS(=O)(=O)c1ccc(NC(=S)NNC(=O)c2cccs2)cc1,–,29.9 µM (active)
Cc1ccc([C@H]2C[C@H](O)[C@@H](n3cc(COC(=O)c4ccccc4)nn3)CN2C(=O)C2CCCCC2)cc1,-1.5% (inactive),–
O=S1(=O)CC(N2CCN(CCO)CC2)CN1C1CCCC1 (centres undefined),3.7% (inactive),–
CCCCn1c(SCC(=O)NCCc2ccc(OC)c(OC)c2)nc2c1c(=O)n(C)c(=O)n2C,-1.04% (inactive),–
CCCCN1C(=O)C(CC(=O)NCc2cccs2)CC(C(=O)N2CCOCC2)=C1C (centres undefined),5.78% (inactive),–
COC(=O)C[C@H]1C[C@@H]2c3cc(NC(=O)Nc4ccccc4)ccc3O[C@@H]2[C@@H](CO)O1,0.628% (inactive),–
Cc1ccc(-n2c(C)cc(C(=O)CN3C(=O)C(=O)N(C4CCCC4)C3=O)c2C)cc1,–,26.7 µM (active)
O=C(NCc1ccccc1)C1CNCC(C(=O)NCc2ccccc2)C1 (centres undefined),1.25% (inactive),–
COc1cccc(N2CCN(c3ccc4nnc(CCC(=O)N5CCN(C)CC5)n4n3)CC2)c1,-2.01% (inactive),–
O=C(Oc1ccc(Br)cc1C(=S)N1CCOCC1)c1cccc([N+](=O)[O-])c1,–,11.9 µM (active)
Cc1sc(NC(=O)C2C3CCC(O3)C2C(=O)O)c(C(=O)OC(C)C)c1-c1ccc(Cl)cc1 (centres undefined),–,7.52 µM (active)
OC[C@@H]1CN(Cc2cccs2)C[C@H](n2cnc3c(Nc4ccccc4)ncnc32)O1,-1.6% (inactive),–
Cc1cc(C(=O)N2CCCC2(C)C(=O)O)c(C)o1 (centres undefined),-5.24% (inactive),–
COc1ccc2[nH]c(=S)cc(C)c2c1,–,4.74 µM (active)
CN(C(=O)COC(=O)c1ccc(Br)o1)c1c(N)n(Cc2ccccc2)c(=O)[nH]c1=O,2.32% (inactive),–
Cc1c(NC(=O)CSc2cccc3cccnc23)c(=O)n(-c2ccccc2)n1C,–,16.8 µM (active)
CCOC(=O)c1c(NC(=S)NC(=O)/C=C/c2cccs2)sc(C)c1C,-3.87% (inactive),–
CC(=O)Nc1cnc(-c2ccc(O)cc2C)cn1,-2.97% (inactive),–
COC(=O)[C@@]12C[C@@H](CC(=O)NCCCCc3ccccc3)C(=O)N(CCc3ccc(OC)c(OC)c3)C1=CCC(C)(C)C2,-6.86% (inactive),–
O=c1ccc2c(-c3ccccc3S(=O)(=O)O)c3ccc(O)c(O)c3oc-2c1O,–,7.52 µM (active)
O=C(Nc1cccc([N+](=O)[O-])c1)Nn1cnnc1,-2.87% (inactive),–
